# Screens: PubChem BioAssay, several laboratories
# A selection: hits, their analogues and other compounds. The true share with any hit is near 12%.
# Lmaj promast – reduces viability of Leishmania major promastigotes; inhibition, % at 10 µM; AID 1063; actives 9% (n = 200,000); resazurin fluorescence viability; in the data active = inhibition above about 50%;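 also: promastigotes grown with compound for 44 hours at 28 °C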
# WT yeast gro inh – growth inhibition of WT yeast, mitochondrial fusion screen | mitochondrial fusion phenotypic screen, WT strain | inhibition, % at 10 µM | actives 2.1% (n = 190,000); in the data active = inhibition above about 58%; tested in S. cerevisiae
# KCC2 mod – KCC2 (human) Cl- transport modulation | Q9H2X9 | AID 1456 | B-score of Tl+ flux slope (higher = more flux/activation; lower = inhibition) at 10 µM | actives 2.2% (n = 190,000) | KCC2 cells, thallium flux FluoZin-2 fluorescence;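 active = thallium flux slope and its plate-corrected score both differing from the plate sample mean at a set confidence after two filtering rounds, in either direction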;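 also: slope of fluorescence scaled to starting intensity during 10 to 20 s after thallium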
# INS promoter inh – TRM-6 insulin promoter activity inhibition; TRM-6 cells (human fetal islet line), insulin promoter-eGFP reporter, imaging; reporter expression induced with tamoxifen; inhibition, % at 2 µM; actives 0.9% (n = 130,000);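 active = inhibition above the mean plus 3 SD, with well images judged a real hit on visual review, cut at about 60% in these data, passing the limit was not always enough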
# ROMK primary – modulators of human ROMK potassium channel | AID 1918 | B-score at 10 µM | Tet-inducible ROMK, thallium flux fluorescence; actives lie on both sides | actives 2% (n = 130,000);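 active = signal ratio slope over the read window, or its plate-corrected B-score, at least 3 SD from the plate mean, either direction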;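 also: B-score of the F/F0 ratio slope over 7 to 12 s after thallium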
# Target sequence (P48048 whole entry, looked up): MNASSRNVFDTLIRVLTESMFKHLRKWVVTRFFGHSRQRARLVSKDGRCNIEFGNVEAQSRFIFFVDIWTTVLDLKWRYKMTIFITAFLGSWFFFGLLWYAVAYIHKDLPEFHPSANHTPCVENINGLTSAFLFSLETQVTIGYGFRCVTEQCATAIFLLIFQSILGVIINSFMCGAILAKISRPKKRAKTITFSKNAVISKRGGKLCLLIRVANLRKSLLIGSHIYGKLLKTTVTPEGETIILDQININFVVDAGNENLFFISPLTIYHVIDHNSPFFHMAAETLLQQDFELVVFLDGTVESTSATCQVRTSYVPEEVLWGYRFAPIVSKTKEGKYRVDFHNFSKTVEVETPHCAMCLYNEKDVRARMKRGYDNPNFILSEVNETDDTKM
# Insulin prom up – MIN6 insulin promoter up-regulation. MIN6 insulin promoter-GFP reporter, high-content imaging; stronger effect = higher value. z-score at 5 µM. AID 1625. actives 0.3% (n = 190,000);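 active = z-score above 3 at 5 µM with at least 500 cells counted in the well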
# Starred values were filed as active, the others as inactive; . = not tested or not shown.
SMILES,Lmaj promast,WT yeast gro inh,KCC2 mod,INS promoter inh,ROMK primary,Insulin prom up
CC1CCCN(Cc2c(O)ccc3c(=O)c(-c4nc5ccccc5s4)c(N)oc23)C1 (stereo not drawn),100.7*,.,-0.693,-26.7,.,.
COC(=O)C(NNc1ccc(F)cc1)(NC(=O)c1ccccc1)C(F)(F)F (stereo not drawn),4.1,18.4,1.24,-45.2,.,-0.05
CCC(c1nnc(SCC(=O)NCC2CCCO2)n1Cc1ccccc1)N(C)C (stereo not drawn),-1.3,.,0.734,13.9,.,.
CC(C)(C)NC(=O)C(=O)NNC(=O)COc1ccc(Br)cc1,-3.4,5.6,20.2*,-12.9,1.77,.
O=C(NNc1c(Cl)cc(Cl)cc1Cl)c1cccc([N+](=O)[O-])c1,79.2*,86.2,-0.00248,28.0,.,-0.52
O=C(N/N=C/c1cc2c(cc1Br)OCO2)c1ccccn1,.,.,-2.96,.,.,0.32
Cc1ccc2cc(CN(CCCN3CCOCC3)C(c3nnnn3Cc3ccco3)C(C)C)c(=O)[nH]c2c1C (stereo not drawn),67.1*,.,-0.919,-500.0,-1.56,.
Cc1cc(C)nc(NS(=O)(=O)c2ccc(NC(=O)CN3C(=O)S/C(=C\c4ccccc4)C3=O)cc2)n1,-0.7,-21.2,0.189,3.3,.,-0.38
CCCCn1c(Cc2ccccc2)nnc1SCC(=O)N1CCOCC1,-7.4,-12.4,0.543,46.0,.,.
N#Cc1ccccc1NC(=O)COC(=O)CCc1ccc(S(=O)(=O)N2CCCCC2)cc1,-1.8,2.5,0.385,.,.,-0.18
CCOC(=O)C1=NNC2(c3ccccc3)C(=O)N(c3cccc(Br)c3)C(=O)C12 (stereo not drawn),-7.7,2.2,-1.03,-51.7,-1.53,-0.05
COc1ccc(-n2cc(CNCCCn3ccnc3)c(-c3cccc(F)c3)n2)cc1,100.3*,-9.9,1.85,.,-2.21,-0.36
CC(=O)NCCNC(=O)CNC(=O)c1ccc(Cl)cc1,-6.3,-16.4,0.434,.,.,-0.28
O=C(CCl)Nc1cccc(S(=O)(=O)N2CCCCCC2)c1,85.5*,-2.2,-1.42,.,.,-2.57
C/C(=N\NC(=O)c1csc(C)c1C)c1ccc(Cl)s1,11.7,10.0,22.2*,-43.5,-0.0455,.
Cc1ccc(OCCCN2CCOCC2)c([N+](=O)[O-])c1,88.5*,-19.1,-0.875,0.0,0.231,0.1
COC(=O)c1ccc(NC(=O)NC2CCCCC2)cc1,52.2*,-2.4,0.424,19.4,0.713,0.91
O=C(Nc1nc(-c2ccncc2)cs1)C1c2ccccc2Oc2ccccc21,89.6*,39.1,0.0716,21.1,0.884,-0.38
COCCN1C(=O)/C(=C/c2ccc(N3CCCC3)cc2C)SC1=S,24.0,33.7,-5.4*,-455.6,.,.
COc1ccccc1Nc1nnc(SCc2cc(=O)n3ccsc3n2)s1,10.8,.,-0.85,.,3.26,-0.85
OCC1(Cc2ccccc2C(F)(F)F)CCN(Cc2ccc3c(c2)CCO3)CC1,90.5*,16.4,0.0793,.,0.0138,-0.24
CCCC(=O)N1CCN(c2ccc(NC(=O)c3cc4ccccc4o3)cc2Cl)CC1,60.1*,52.0,0.55,-158.6,.,-1.97
CNC(=S)Nc1ccc(C)cc1,-8.1,-2.1,0.133,50.0,0.311,0.05
CCOC(=O)C1CCCN(C(=O)c2cc(-c3ccccc3)on2)C1 (stereo not drawn),-7.5,-5.2,0.647,0.0,0.145,0.99
Cc1ccc(S(=O)(=O)n2c(=O)oc3ccccc32)cc1,-0.1,-3.6,1.62,.,0.252,-0.01
SMILES,Lmaj promast,WT yeast gro inh,KCC2 mod,INS promoter inh,ROMK primary,Insulin prom up
CCOC(=O)C1(CCOc2ccccc2)CCN(C(=O)c2ccc(-n3cccn3)cc2)CC1,17.2,42.8,-0.796,.,-0.215,-0.16
c1ccc(-c2ccc(-c3nccc4ccccc34)[nH]2)cc1,.,.,-1.19,.,.,4.38*
CCCc1noc2c1C(c1ccoc1)C(C#N)=C(N)N2 (stereo not drawn),21.3,-7.1,.,.,-2.61*,-1.16
COc1cccc(OC)c1C(=O)Oc1ccc2c(c1)O/C(=C\c1ccncc1)C2=O,93.8*,-14.3,-0.00705,17.2,-0.166,-0.73
COc1ccc(Cl)cc1N=Cc1c(O)cc(C)oc1=O,-7.7,.,.,31.8,0.0818,.
Nc1ncnc(Sc2ccccc2)c1[N+](=O)[O-],30.9,-8.5,-0.222,.,.,-0.03
CCOC(=O)N1CCC(N2C(=O)c3ccccc3C2Nc2cc(Cl)c(OC)cc2OC)CC1 (stereo not drawn),97.3*,-3.1,-0.00925,.,.,-2.16
